Compounds with a hit are over-represented: about 17% of the library has one in this group of screens.
ATXN2 expr inh – inhibitors of ATXN2 expression. AID 1745845. 0.72% of 360,000 active. HEK-293 ATXN2-luciferase reporter, luminescence, 24 h. Potency, µM (doses to about 57 µM), actives largely listed as inhibitors; also: nearly all actives have a fitted effect of over 55% in size
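qHTS (up to 57 uM final) was run with 24 h compound exposure of reporter cells at 37 °C. Each well was multiplexed: SteadyGlo luminescence measured ATXN2-luciferase expression after a fluorogenic Gly-Phe-AFC viability readout (25 uM final).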
TDP1 cell noCPT – qHTS for Inhibitors of human tyrosyl-DNA phosphodiesterase 1 (TDP1): qHTS in cells in absence of CPT | DT40 Tdp1-/- hTDP1 cells, no CPT, ATP luminescence, 48 h | Potency, µM (doses to about 46.2 µM), actives largely listed as inhibitors | 15% of 420,000 active | AID 686978, 2013; also: nearly all actives have a fitted effect of over 55% in size
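Cells were dispensed at 400 per well, compounds added by pin tool, plates incubated ≥48 hr at 37 °C, then CellTiter-Glo added for 30 min at room temperature before luminescence reading. Line: DT40 Tdp1-/- complemented with hTDP1; camptothecin omitted.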
TGFb inhibitor – blocks TGF-b signaling; Potency, µM (doses to about 46.1 µM), actives largely listed as inhibitors; 1.2% of 410,000 active; AID 588855; HepG2 CAGA-GFP TGF-b/SMAD3 reporter, GFP fluorescence, 18 h; TGF-beta stimulated, 500 pg/mL final; also: nearly all actives have a fitted effect of over 65% in size
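Inhibition of TGF-beta-driven CAGA-GFP reporter expression in HEPG2 cells is measured by cellular GFP fluorescence after 18 h stimulation with 500 pg/mL recombinant TGF-beta in 1% FBS medium at 37 degrees C.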
HepG2 tox – kills HepG2 cells in TGF-b inhibitor counter-screen; Potency, µM (top dose mostly 46.1 µM), most hits filed as cytotoxic; 0.76% of 410,000 active; AID 588856; HepG2 CAGA-GFP viability, ATP luminescence, 18 h
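CellTiter-Glo luminescence gave cytotoxicity after 18 hours at 37 degrees C. The cells were HepG2 CAGA-GFP in 1% FBS DMEM, stimulated with 500 pg/mL TGF-beta after compound addition. %Activity was normalised to no-cell wells (complete cell-killing) and DMSO (no toxicity), and curves were fitted and classified.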
DT40 TDP1 CPT – DT40-hTDP1 cell growth loss with CPT; AID 686979; Potency, µM (top dose mostly 46.2 µM), actives largely listed as inhibitors; 12% of 420,000 active; chicken DT40 Tdp1-/-;hTDP1 cells + 20 nM CPT, ATP luminescence, 48 h; also: nearly all actives have a fitted effect of over 55% in size
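Cell growth measured by CellTiter-Glo luminescence after a minimum 48 h, 37 C compound exposure with 20 nM CPT in Tdp1-knockout DT40 cells stably expressing hTDP1, seeded 400/well; qHTS titration format.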
S2 tox – viability counter-screen for ATXN expression inhibitors | S2 cells (HEK-293 line with an ATXN2-luciferase reporter) viability, CellTiter-Fluor protease fluorescence, 24 h | Potency, µM (series often up to 56.7 µM), most hits filed as cytotoxic | 0.49% of 400,000 active | AID 651635; also: nearly all actives have a fitted effect of over 40% in size
Each line names hits and unclear results; the compound was inactive in the other large screens. Calls follow the shape of the dose curve; as a rule, active = well fitted curve in the direction sought with a large enough effect; inconclusive = small, poorly fitted or top-dose-only effect, or another doubt; inactive = no such curve, though single readings can be large; an effect the other way counts as inactive or inconclusive.

CCN(C(=O)CN1C(=O)CN(C)C1=O)c1cccc2ccccc12	TDP1 cell noCPT inconclusive, DT40 TDP1 CPT 11.6µM
COc1ccc(-n2c(C)cc(C(=O)CCl)c2C)cc1	ATXN2 expr inh 30µM, TDP1 cell noCPT 1.8µM, TGFb inhibitor inconclusive, HepG2 tox 22µM, DT40 TDP1 CPT 1.5µM, S2 tox 27µM
O=C(/C=C/c1cc([N+](=O)[O-])ccc1OC(F)F)Nc1cccc([N+](=O)[O-])c1	none
COCCn1cnc2c(c1=O)c1nc3ccccc3nc1n2/N=C/c1ccc(OC)c(OC)c1	TDP1 cell noCPT 16.4µM, DT40 TDP1 CPT 18.4µM
Cc1ccc2sc(N(CCCN(C)C)C(=O)c3ccc(Br)s3)nc2c1C	ATXN2 expr inh 20µM, TDP1 cell noCPT inconclusive, TGFb inhibitor inconclusive, HepG2 tox 13µM, DT40 TDP1 CPT inconclusive (no result: S2 tox)
CCN(C(=O)COC(=O)c1c2c(nc3ccccc13)/C(=C/c1ccccc1)CC(C)C2)C1CCS(=O)(=O)C1 (stereo not given)	TDP1 cell noCPT 13µM, TGFb inhibitor inconclusive, DT40 TDP1 CPT inconclusive, S2 tox inconclusive
CSc1nc(N)nc2c1ncn2CC(=O)N1CCN(c2ccccn2)CC1	none
CCOC(=O)CSc1nc2cc3c(cc2c(=O)n1CCCC(=O)NCCc1ccc(OC)c(OC)c1)OCO3	TDP1 cell noCPT 13µM, DT40 TDP1 CPT inconclusive (no result: ATXN2 expr inh, S2 tox)
NC(=O)c1ccc(NC(=O)COC(=O)C2CC(=O)N(Cc3ccccc3)C2)cc1 (stereo not given)	none
O=C(N/N=C/C(Cl)=C/c1ccc([N+](=O)[O-])cc1)C(=O)Nc1ccc(C(=O)O)cc1	TDP1 cell noCPT 21µM, DT40 TDP1 CPT 15µM
COc1ccc(C(=O)c2oc3ccc(OC)cc3c2N)cc1	TDP1 cell noCPT 16.4µM, DT40 TDP1 CPT inconclusive
COc1cccc(NC(=O)c2csc3c2CCCCC3)c1	TDP1 cell noCPT 16.4µM, TGFb inhibitor inconclusive, DT40 TDP1 CPT 20.6µM
O=C(/C=C/c1ccco1)NC(=S)Nc1cccc([N+](=O)[O-])c1	TDP1 cell noCPT 15µM, DT40 TDP1 CPT inconclusive
CCC(=O)c1ccccc1OCCCCn1cncn1	none (no result: ATXN2 expr inh)
Cn1cnnc1SCC(=O)Nc1ccc(OC(F)F)cc1	none
COc1cccc(NC(=O)Cn2c(=O)n(Cc3nc(-c4ccccc4)no3)c(=O)c3ccccc32)c1	TDP1 cell noCPT inconclusive, TGFb inhibitor inconclusive (no result: ATXN2 expr inh, S2 tox)
C=CCN(CC=C)C(=O)c1cccc(S(=O)(=O)N2c3ccccc3CC2C)c1 (stereo not given)	TDP1 cell noCPT 16.4µM, TGFb inhibitor inconclusive, DT40 TDP1 CPT 16.4µM
CCOC(=O)C1=C(CN2CCOCC2)NC(=O)NC1c1cc(C)ccc1C (stereo not given)	none
COc1ccc(CN2CCNC(=O)C2CC(=O)N(C)C2CCOCC2)c(F)c1 (stereo not given)	none
O=S(=O)(/C=C/C=C/S(=O)(=O)c1ccccc1)c1ccccc1	ATXN2 expr inh inconclusive, TDP1 cell noCPT 0.046µM, TGFb inhibitor 3.5µM, DT40 TDP1 CPT 0.026µM, S2 tox 7.5µM
CN(CC(=O)Nc1c(Cl)cccc1Cl)C(=O)c1ccc2nc[nH]c2c1	none
OC(c1cccc(Cl)c1)c1nc(-c2ccccc2)cs1 (stereo not given)	DT40 TDP1 CPT inconclusive
COCCN(C)C(=O)c1cnn(-c2ncc3c(n2)-c2ccccc2CC3)c1C	TDP1 cell noCPT inconclusive, DT40 TDP1 CPT inconclusive (no result: ATXN2 expr inh, TGFb inhibitor, HepG2 tox)
CCOc1ccc(OCC)c(-c2c(=O)n(OCc3ccccc3Br)c3ccccc3[n+]2[O-])c1	TDP1 cell noCPT 8.9µM, DT40 TDP1 CPT 10µM
O=C(NNc1ccnc2cc(Cl)ccc12)C1CCCCC1	ATXN2 expr inh inconclusive, TDP1 cell noCPT 0.65µM, DT40 TDP1 CPT 0.92µM
Cc1ccc(-c2nc(NC(=O)CSc3nc(C)nc4sc5c(c34)CCCC5)ns2)cc1	TDP1 cell noCPT 6.5µM, DT40 TDP1 CPT 12µM (no result: ATXN2 expr inh, S2 tox)
Cn1c(=O)c2c(nc(NCCOc3ccc(C(C)(C)C)cc3)n2C)n(C)c1=O	TDP1 cell noCPT 1.84µM, TGFb inhibitor inconclusive, DT40 TDP1 CPT 1.46µM

Assay outcomes from PubChem.
